# Measured values as given in PubChem BioAssay AID485270 (The Scripps Research Institute Molecular Screening Center, 2010).
# Among all 330,000 compounds or so, about 5,800 (1.8%) were called active. This is one part of a sample in which actives are shown more often than they occur. Unmarked numbers belong to inactive results. Rule as the data show it: active = inhibition mostly above about 38% (no sharp cut-off); inactive = mostly below about 40%.
# Molecular target: Orexin/Hypocretin receptor type 1 (Homo sapiens) (UniProt O43613)
# Experiment: blocks the human orexin 1 receptor (AID 485270);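 also: 0% = agonist challenge alone and 100% = reference antagonist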
# Details: OX1R-expressing cells, FRET antagonist read-out; at 6.6 µM; active compounds read high
# Sequence of Orexin/Hypocretin receptor type 1 (Homo sapiens) (O43613 whole entry, looked up): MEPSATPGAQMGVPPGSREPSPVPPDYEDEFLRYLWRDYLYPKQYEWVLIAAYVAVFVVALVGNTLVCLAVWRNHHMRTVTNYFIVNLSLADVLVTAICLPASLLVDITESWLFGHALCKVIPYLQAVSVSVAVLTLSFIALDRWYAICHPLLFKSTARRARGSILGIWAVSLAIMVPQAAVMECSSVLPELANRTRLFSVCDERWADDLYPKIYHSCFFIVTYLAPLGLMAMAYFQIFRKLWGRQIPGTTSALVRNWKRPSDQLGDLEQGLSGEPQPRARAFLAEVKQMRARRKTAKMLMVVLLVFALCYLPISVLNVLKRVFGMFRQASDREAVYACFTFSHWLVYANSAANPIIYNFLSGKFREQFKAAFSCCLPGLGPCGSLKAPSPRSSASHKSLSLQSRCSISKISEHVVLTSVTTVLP
row,Structure (SMILES),inhibition
1,CCN(CC)c1ccc(NC(=O)c2ccc(Cl)nc2)cc1,17.1%
2,Cc1ccc(C)c(NS(=O)(=O)c2c(C)[nH]c(C)c2C(=O)N2CCCCC2)c1,49.2% (active)
3,C=CCC[C@@H](Cc1ccc(F)cc1)C(=O)OC[C@@H](C)NC(=O)[C@H](CC=C)CC(=O)N(CCO)Cc1ccccc1,7.32%
4,NC(=S)N/N=C/c1ccc([N+](=O)[O-])cc1,50.9% (active)
5,COc1ccc(N(C)C(=O)C2CCN(S(=O)(=O)c3cccc4nsnc34)CC2)cc1,14.4%
6,Cc1ccc(NC(=O)C2CC2)cc1S(=O)(=O)N1CCOCC1,5.49%
7,O=C1OC[C@@H]2CCCN2C(=O)[C@H](CC(=O)N(CCO)Cc2ccccc2)C/C=C\CC[C@@H]1Cc1ccc(F)cc1,4.88%
8,CCN(C(=O)COC(=O)CCC(=O)c1cccs1)C1CCCCC1,3.19%
9,CN(c1ccccc1)S(=O)(=O)c1ccc(C(=O)N2CCN(c3ccccc3Cl)CC2)cc1,9.4%
10,O=C1OCCN1C(=O)[C@H]1[C@H](c2ccc(F)cc2)C(c2ccccc2)=NN1c1ccc(Br)cc1,7.86%
11,O=C(COC(=O)c1ccco1)Nc1ccc(Cl)cn1,1.22%
12,O=C(Nc1ccccc1)N1CCN(C(=O)Nc2ccccc2)CC1,7.94%
13,COc1ccc(N2CCN(C(CNS(=O)(=O)c3ccc(C)cc3)c3ccccc3)CC2)cc1 (stereo not drawn),6.01%
14,CCn1c(O)c(N=NC2=NC(=O)CS2)c2cc(C)ccc21,101% (active)
15,COc1ccc(-c2nc3cc(C)ccn3c2NC2CCCCC2)cc1SC1CCCCC1,11.5%
16,O=C(c1ccco1)N1CCN(C(=O)C2c3ccccc3Oc3ccccc32)CC1,-0.85%
17,O=C(Cc1ccc(Cl)c(Cl)c1)Nc1ccc(SC(F)F)cc1,17.7%
18,Cc1cccc(C)c1Nc1nnc(SCC(=O)NCCCN2CCCC2=O)s1,5.99%
19,N#Cc1nc(-c2cccc3ccccc23)oc1N,71.4% (active)
20,C[N+](C)(CCCCCC[N+](C)(C)CCCN1C(=O)c2cccc3cccc(c23)C1=O)CCCN1C(=O)c2cccc3cccc(c23)C1=O,68.8% (active)
21,CCCC(=O)Nc1ccc2c(c1)nc(CCNC(=O)c1ccco1)n2C,7.62%
22,Cc1ccc(C(=O)N2CCN(C(=O)N3CCOCC3)CC2)cc1,5.22%

row,Structure (SMILES),inhibition
1,CSc1ccc(/C=N/NC(=O)c2cccc(Cl)c2)cc1,44.4% (active)
2,O=C(NCc1ccc2c(c1)OCO2)c1cc([N+](=O)[O-])ccc1N1CCOCC1,19.9%
3,O=C(CCNC(=O)c1ccccc1Cl)NN=Cc1ccco1,9.66%
4,Nn1c(SCC(=O)NC2CCCc3ccccc32)nnc1C1CC1 (stereo not drawn),8.92%
5,CCn1c(Cc2cccs2)nnc1SCC(=O)c1ccc(C)cc1,14.7%
6,CN=C(Nc1cccc(S(=O)(=O)N2CCOCC2)c1)c1ccccc1,2.1%
7,CC[C@]1(C(=O)OC)[C@H]2C(=O)N(C)C(=O)[C@H]2[C@H]2CN(C)C(=NCc3ccccc3)N21,2.73%
8,Cc1ccc(-n2c(C)cc(C(=O)CSc3nnc4ccccn34)c2C)cc1,12.3%
9,COc1ccccc1-c1nnc2n1N=C(c1ccc(OC(F)F)c(OCC3CC3)c1)CS2,9.14%
10,Cc1ccccc1-c1ccc(Nc2ccc(C(=O)N3CCOCC3)cc2)nn1,20.7%
11,N#CCCN(C(=O)COC(=O)c1ccc(S(=O)(=O)N2CCCCCC2)cc1)c1ccccc1,16.8%
12,Cc1cc[n+](-c2[nH]c(=O)sc2/C=N/NC(=O)c2ccccc2[O-])cc1C,67.1% (active)
13,O=C1C=CN2CCCC2CC1 (stereo not drawn),13.3%
14,Cc1ccc(NS(=O)(=O)c2ccc(C(C)C)cc2)cc1S(=O)(=O)N1CCOCC1,1.43%
15,COc1ccc(CN(C)C(=O)c2cc(-c3ccc(C)cc3C)nc3ccccc23)c(OC)c1OC,43.5% (active)
16,Fc1ccc2[nH]c3c(N4CCSCC4)ncnc3c2c1,85.8% (active)
17,COc1ccccc1CNC(=O)C1CCCN(S(=O)(=O)c2cccc3cccnc23)C1 (stereo not drawn),11.7%
18,CSc1ncccc1C(=O)NCC(c1ccco1)N1CCCCC1 (stereo not drawn),1.61%
19,COc1ccc(S(=O)(=O)N(C)C[C@H]2Oc3ccc(NS(=O)(=O)c4cccs4)cc3CC(=O)N([C@H](C)CO)C[C@H]2C)cc1,8.61%
20,C[C@]12CC[C@H](O)CC1=CCC1C2CC[C@@]2(C)C1CC[C@@H]2NC(=O)CCC(=O)O (stereo partly drawn),4.74%
21,COc1ccccc1CNC(=O)COC(=O)c1cccs1,2.2%
22,Cc1ccccc1-n1nnc2c(=O)oc3ccccc3c21,51.9% (active)

row,Structure (SMILES),inhibition
1,Fc1ccc2cnc(-c3ccccc3)cc2c1,1.78%
2,O=C(N/N=C/c1ccc([N+](=O)[O-])cc1)C(=O)N1CCCC1,45.8% (active)
3,CNC(=O)c1cc2c(ccc3ccccc32)oc1=N,50.1%
4,Cc1sc(NC(=O)c2ccc3ncsc3c2)c(C(N)=O)c1C,43.8% (active)
5,CN(Cc1ccc(F)cc1)C(=O)CN1C(=O)c2ccccc2S1(=O)=O,13.1%
6,COC(=O)c1ccc(NC(=O)Nc2ccc(C)cc2)cc1,15.3%
7,CC(C)(C)n1cnnc1Sc1ccc([N+](=O)[O-])cn1,36.8%
8,O=C1N=C(N2CCCC2)S/C1=C\c1cccc(Br)c1,35.7%
9,Cc1ccc(NC(=O)CN(C)C(=O)c2ccc(Cl)c(S(=O)(=O)NCc3ccco3)c2)cc1,4.72%
10,Cc1[nH]n(C)c(=O)c1N=Nc1ccc(S(C)(=O)=O)cc1,75.9% (active)
11,O=C(OCC(=O)N1CCN(C(=O)c2ccco2)CC1)c1c(Cl)cccc1Cl,9.98%
12,O=C(C1CCC1)N1CCN(S(=O)(=O)c2ccc([N+](=O)[O-])cc2)CC1,43.9% (active)
13,CCC(C(=O)NCc1ccc(OC)cc1)n1nc(C)n2c(cc3occc32)c1=O (stereo not drawn),9.82%
14,Cc1cc(NC(=O)CSc2nccn2-c2ccc([N+](=O)[O-])cc2)no1,70.4% (active)
15,Cn1c(/C(C#N)=C2/CCCCCN2)nc2ccccc21,11.5%
16,COc1ccc(C(=O)NC2CC(C)(C)Cc3c2cnn3-c2ccccc2)c(OC)c1 (stereo not drawn),34.6%
17,O=C(NCC#CCSc1nnc(-c2cccc3ccccc23)o1)c1cccs1,8.58%
18,O=C(NCCNc1ccccc1[N+](=O)[O-])c1ccccc1F,9.6%
19,Cc1nn(C)cc1/C=N/NC(=O)c1sc2ccccc2c1Cl,72.5% (active)
20,COc1cc2ccccc2cc1C(=O)Nc1ccc(NC(=O)c2cccs2)cc1,10.3%
21,Cc1cc2nc3c(=O)n(Cc4ccccc4)c(=O)[nH]c3nc2cc1N,14.8%
22,COc1cccc(CC(=O)OCC(=O)NCc2ccc3c(c2)OCO3)c1,4.94%

row,Structure (SMILES),inhibition
1,CCC(=O)N1CCc2cc(S(=O)(=O)CCC(=O)N3CCN(c4ccccc4F)CC3)ccc21,5.14%
2,CC(C)c1nnc(NC(=O)C2CCCN2S(=O)(=O)c2ccc(Cl)cc2)s1 (stereo not drawn),39.3%
3,Cc1csc2nc(COC(=O)c3cccc(N(C)C)c3)cc(=O)n12,13.4%
4,CCCCC(=O)Nc1cc(C)c2c(=O)oc3ccccc3c2n1,1.27%
5,Cc1cccc(N2O[C@H]3C=CC2CCCC3)n1,3.41%
6,O=C(COC(=O)c1ccc(F)cc1)NCC1COc2ccccc2O1 (stereo not drawn),6.76%
7,O=C(COC(=O)Cc1ccc([N+](=O)[O-])cc1)NC1CCCCCC1,2.43%
8,CCOc1ccc(NC(=O)CCS(=O)(=O)c2cccc3nsnc23)cc1,85.9% (active)
9,CC(C)n1ncc2c(C(=O)Nc3ccc(CC#N)cc3)cc(C3CC3)nc21,4.43%
10,Cc1cccc(C(=O)N[C@H](C(=O)NCc2cccs2)C(C)C)c1,11.5%
11,CN1CN(C)c2ccc([N+](=O)[O-])c3cccc1c23,44.5% (active)
12,C=CCC[C@H](Cc1ccc(F)cc1)C(=O)OC[C@@H](Cc1c[nH]c2ccccc12)NC(=O)[C@H](CC=C)CC(=O)N[C@H](CO)Cc1ccccc1,3.33%
13,CCC(CO)Oc1cc(NC(=O)c2cccc(F)c2)c2ncn(C(C)C)c2c1 (stereo not drawn),10.7%
14,CCCCCCSc1ccc(-c2nc3ccc(Cl)cn3c2NCc2ccccc2)cc1,12.3%
15,COc1ccc([N+](=O)[O-])cc1NC(=O)CCc1ccccc1,28.9%
16,O=C(NCC1CCCO1)c1cc(-c2ccccc2)nc2ccccc12 (stereo not drawn),-0.29%
17,Cc1cccn2c(=O)c3cc(C#N)c(=NC(=O)c4cccnc4)n(CC4CCCO4)c3nc12 (stereo not drawn),123% (active)
18,COc1ccc(CNC(=O)c2c(C)cc(=O)oc2C)cc1OC,8.87%
19,O=C(CN1C(=O)NC(Cc2ccccc2)(Cc2ccccc2)C1=O)NCC1CCCCC1,42.4% (active)
20,O=C1c2ccccc2[C@@H]2C[C@@H](O)[C@H](Nc3ccccc3Cl)CCN12,7.11%
21,CC1CCCCC1NCC(=O)Nc1ccccc1C(=O)Nc1ccccc1 (stereo not drawn),7.92%
22,O=C(Nc1cccc2cccnc12)c1cccc(Cl)c1,61.5% (active)
